Measurements taken from PubChem BioAssay (NCATS).
Records with an inconclusive call do not appear. Unless noted, calls come from the whole dose curve; as a rule, active = well fitted activation curve with a large enough effect in the main read-out, with a control signal flat (not every such curve was filed as active); inconclusive = small, poorly fitted or top-dose-only effect, or effect the other way, or a change in a side signal; inactive = flat fitted curve, though single readings scatter.

biological target: 3',5'-cyclic-AMP phosphodiesterase 4B (Homo sapiens) (UniProt Q07343); experiment: qHTS Assay for Inhibitors of PDE-IV (AID 607); conditions: HEK293 ACTOne CNG channel cells, membrane potential fluorescence; series mostly up to 22.9 µM; activation (PDE inhibition): at the top concentration; note: % of control where 0% means no effect
Sequence (Q07343 whole entry, looked up): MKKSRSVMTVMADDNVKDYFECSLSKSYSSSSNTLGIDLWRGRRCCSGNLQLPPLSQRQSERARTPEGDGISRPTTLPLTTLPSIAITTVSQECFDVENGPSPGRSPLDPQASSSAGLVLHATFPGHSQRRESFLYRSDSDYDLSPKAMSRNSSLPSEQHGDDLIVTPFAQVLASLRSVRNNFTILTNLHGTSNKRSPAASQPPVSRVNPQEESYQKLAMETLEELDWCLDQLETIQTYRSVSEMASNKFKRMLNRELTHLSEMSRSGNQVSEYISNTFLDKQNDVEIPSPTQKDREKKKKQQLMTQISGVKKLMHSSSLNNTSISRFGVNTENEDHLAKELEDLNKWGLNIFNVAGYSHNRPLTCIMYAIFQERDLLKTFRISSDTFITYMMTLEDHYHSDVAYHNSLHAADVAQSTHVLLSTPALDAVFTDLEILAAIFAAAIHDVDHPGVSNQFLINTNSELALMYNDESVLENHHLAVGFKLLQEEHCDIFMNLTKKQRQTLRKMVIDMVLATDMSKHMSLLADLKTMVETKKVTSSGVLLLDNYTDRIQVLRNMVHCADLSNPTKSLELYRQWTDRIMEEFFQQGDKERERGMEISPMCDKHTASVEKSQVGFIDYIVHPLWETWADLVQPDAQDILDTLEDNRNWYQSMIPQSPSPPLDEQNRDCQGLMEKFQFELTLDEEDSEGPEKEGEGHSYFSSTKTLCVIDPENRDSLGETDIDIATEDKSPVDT
Method in brief: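 Cell-based read-out of cAMP via a modified cyclic nucleotide-gated channel and membrane potential dye (535/590 nm) in HEK293 cells expressing PDE4 endogenously. Compounds tested up to 22.9 uM final; 100 uM RO 20-1724 reference.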

Activation (PDE inhibition), inactive:
COC(=O)[C@@]1(Cc2ccc(F)cc2)[C@H]2c3cc(C(=O)N(C)C)n(CC4CC4)c3C[C@H]2CN1C(=O)c1ccccc1 13.2%
COC(=O)[C@@]1(Cc2ccccc2)[C@H]2c3cc(C(=O)N(C)C)n(Cc4ccc(O)c(OC)c4)c3C[C@H]2CN1C(=O)c1ccccc1 20.4%
COC(=O)[C@@]1(Cc2ccc(OC)cc2)[C@H]2c3cc(C(=O)N(C)C)n(Cc4ccccc4)c3C[C@H]2CN1C(=O)c1ccccc1 -3.04%
Cc1ccc(CNC(=O)[C@H]2C[C@@H]2[C@H](NP(=O)(c2ccccc2)c2ccccc2)c2ccccc2)o1 11.9%
COC(=O)[C@@]1(Cc2ccc(OC)cc2)[C@H]2c3cc(C(=O)N4CCCC4)n(CCc4ccc(O)c(O)c4)c3C[C@H]2CN1C(=O)c1ccccc1 -15.9%
COC(=O)[C@@]1(Cc2ccc(F)cc2)[C@H]2c3cc(C(=O)N4CCCC4)n(CCc4ccccn4)c3C[C@H]2CN1C(=O)c1ccccc1 11.2%
COCCNC(=O)[C@H](C)[C@H]1C[C@]1(C)[C@H](NC(=O)OCc1ccccc1)c1ccccc1 6.67%
O=C(N[C@@H](c1ccccc1)[C@@H]1C[C@H]1C(=O)NCc1ccccc1)OCc1ccccc1 26.5%
CCCC/C=C/C(NC(=O)OCc1ccccc1Cl)c1ccccc1 (centres undefined) 17.9%
COC(=O)[C@@]1(Cc2ccc(F)cc2)[C@H]2c3cc(C(=O)N(C)C)n(Cc4ccccc4)c3C[C@H]2CN1C(=O)c1ccccc1 -2.62%
COC(=O)[C@@]1(Cc2ccc(OC)cc2)[C@H]2c3cc(C(=O)N4CCCC4)n(Cc4ccc(C)o4)c3C[C@H]2CN1C(=O)c1ccccc1 22.3%
COC(=O)[C@@]1(Cc2ccc(OC)cc2)[C@H]2c3cc(C(=O)N(C)C)n(C[C@H](O)CO)c3C[C@H]2CN1C(=O)c1ccccc1 0.378%
CCCC/C=C/C(NC(=O)CCc1ccccc1)c1ccccc1 (centres undefined) -4.82%
COC(=O)[C@@]1(Cc2ccc(OC)cc2)[C@H]2c3cc(C(=O)N4CCCC4)n(CCCNc4ncc(C(F)(F)F)cc4Cl)c3C[C@H]2CN1C(=O)c1ccccc1 1.75%
COC(=O)[C@H]1[C@@H]2C[C@H]3c4[nH]c5ccccc5c4CCN3C[C@@H]2CC[C@@H]1O -2.06%
COC(=O)[C@@]1(Cc2ccc(OC)cc2)[C@H]2c3cc(C(=O)N(C)C)n(CCO)c3C[C@H]2CN1C(=O)c1ccccc1 -3.51%
COC(=O)[C@@]1(Cc2ccc(OC)cc2)[C@H]2c3cc(C(=O)N4CCCC4)n(CCN4CCOCC4)c3C[C@H]2CN1C(=O)c1ccccc1 17.7%
COC(=O)[C@@]1(Cc2ccc(OC)cc2)[C@H]2c3cc(C(=O)N4CCCC4)n(CCc4ccccn4)c3C[C@H]2CN1C(=O)c1ccccc1 2.54%
COC(=O)[C@@]1(Cc2ccc(OC)cc2)[C@H]2c3cc(C(=O)N4CCCC4)n(Cc4cc(C)n(C)n4)c3C[C@H]2CN1C(=O)c1ccccc1 19.1%
COC(=O)[C@@]1(Cc2ccc(OC)cc2)[C@H]2c3cc(C(=O)N(C)C)n(Cc4cccc5ccccc45)c3C[C@H]2CN1C(=O)c1ccccc1 5.5%
COC(=O)[C@@]1(Cc2ccc(OC)cc2)[C@H]2c3cc(C(=O)N(C)C)n(C)c3C[C@H]2CN1C(=O)c1ccccc1 -5.49%
COc1ccc(CNC(=O)[C@H](C)[C@H]2C[C@]2(C)[C@H](NC(=O)OCc2ccccc2)c2ccccc2)cc1OC 22.9%
CCC/C=C(\CCC)C(NC(=O)CCc1ccccc1)c1ccc(C(F)(F)F)cc1 (centres undefined) -2.42%
COC(=O)Cn1c(C(=O)N(C)C)cc2c1C[C@H]1CN(C(=O)c3ccccc3)[C@@](Cc3ccc(F)cc3)(C(=O)OC)[C@@H]21 -4.78%
COC(=O)[C@@]1(Cc2ccc(OC)cc2)[C@H]2c3cc(C(=O)N(C)C)n(Cc4ccc(C)c(F)c4F)c3C[C@H]2CN1C(=O)c1ccccc1 -33.3%

biological target: Luciferin 4-monooxygenase (Photinus pyralis) (UniProt P08659); experiment: Biochemical firefly luciferase enzyme assay for NPC (AID 624030; active = well fitted inhibition curve with a large enough effect;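 note: purified P. pyralis luciferase at 10 nM with luciferin and ATP substrate; 0% = DMSO and -100% = full luciferase inhibition by PTC124 control; nearly all actives have a fitted effect of over 70% in size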); conditions: purified P. pyralis luciferase, luminescence, 5 min; series mostly up to 58.6 µM; activity change, negative = inhibition: at the top concentration
Sequence (P08659 whole entry, looked up): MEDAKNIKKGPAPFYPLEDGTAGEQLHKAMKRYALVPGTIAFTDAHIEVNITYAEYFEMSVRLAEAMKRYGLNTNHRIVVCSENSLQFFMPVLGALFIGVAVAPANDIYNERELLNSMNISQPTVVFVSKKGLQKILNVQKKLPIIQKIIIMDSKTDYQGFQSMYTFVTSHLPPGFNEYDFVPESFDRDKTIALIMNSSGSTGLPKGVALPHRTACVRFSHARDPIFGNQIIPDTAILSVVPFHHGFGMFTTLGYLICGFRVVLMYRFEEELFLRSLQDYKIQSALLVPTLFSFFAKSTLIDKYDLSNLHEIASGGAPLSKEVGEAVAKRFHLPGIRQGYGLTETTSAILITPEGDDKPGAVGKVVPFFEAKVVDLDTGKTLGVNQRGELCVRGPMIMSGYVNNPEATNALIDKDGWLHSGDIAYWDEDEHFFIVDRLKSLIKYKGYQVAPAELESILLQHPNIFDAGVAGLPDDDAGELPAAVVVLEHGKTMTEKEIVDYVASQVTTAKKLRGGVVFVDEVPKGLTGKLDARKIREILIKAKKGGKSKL
Method in brief: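 Counter-screen for direct inhibition of the luciferase enzyme by approved-drug library compounds, run at 10 nM enzyme in 50 mM Tris acetate (final). Luminescence was read within 5 min of enzyme-buffer addition and normalized to PTC124 versus DMSO (0%).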

Activity change, negative = inhibition, inactive:
CCC(=O)C(Cc1ccccc1)(Cc1ccccc1)CC(C)N(C)C (centres undefined) 2.41% [at 123 µM]
CCO[C@@H](Cc1ccc(OCCc2ccc(OS(C)(=O)=O)cc2)cc1)C(=O)O -17.8%
COc1ccc2c(C(=S)N(C)CC(=O)O)cccc2c1C(F)(F)F -8.99%
C(=C1NCCN1)c1cccc2ccccc12 0.0122%
c1cnc2cc3c(cc2n1)[C@@H]1CNC[C@@H]3C1 1.04%
O=C1OC2C(O)C(O)OC2C1O (centres undefined) -1.14%
CCCC(=O)O[C@]1(C(=O)COC(=O)CC)CC[C@@H]2[C@@H]3CCC4=CC(=O)CC[C@]4(C)[C@H]3[C@@H](O)C[C@@]21C 54.4%
CCN1CCC[C@@H]1CNC(=O)c1cc(S(=O)(=O)CC)ccc1OC -2.47%
CCCCCCCC(=O)CC[C@H]1[C@@H](C/C=C/CCCC(=O)OC(C)C)[C@@H](O)C[C@H]1O 2.73%
CCN1CCN(C(=O)N[C@H](C(=O)N[C@@H]2C(=O)N3[C@@H](C(=O)O)C(C)(C)S[C@@H]23)c2ccccc2)C(=O)C1=O -6.63%
COc1cc2c(c(OC)c1OC)-c1c(cc3c(c1OC)OCO3)CC(C)C(C)(O)C2 (centres undefined) -6%
CCC(C)C1OC2(C=CC1C)CC1CC(C/C=C(\C)C(OC3CC(OC)C(OC4CC(OC)C(NC(C)=O)C(C)O4)C(C)O3)C(C)/C=C/C=C3\COC4C(O)C(C)=CC(C(=O)O1)C34O)O2 (centres undefined) (tested in a mixture with another compound) -3.99%
OCC1OC(OC2C(CO)OC(OC3C(CO)OC(O)C(O)C3O)C(O)C2O)C(O)C(O)C1O (centres undefined) -1.03%
O=C(CO)C(O)C(O)C(O)CO (centres undefined) 2.01%
